Structures can show the parent of a compound that is named as a salt. ± gives the standard deviation of the averaged measurements.
test system: E. coli TESEC Mtb Alr; experiment: growth (OD600 after 10 h); higher = more growth (less inhibition); details: arabinose 100000 nM; compound 0.1 mM; raw OD600 reference: median of DMSO wells 0.201, cell-free background 0.041
Experimental: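 TESEC Mtb Alr E. coli, or the Alr+ wild-type control, in 384-well plates with Prestwick library compounds at 0.1 mM and 1% DMSO, across arabinose induction levels of 1E3 to 1E7 nM. Growth is read as OD600 after 10 h at 37 °C in triplicate biological replicates.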

SMILES	growth
CC1(C)O[C@@H]2C[C@H]3[C@@H]4C[C@H](F)C5=CC(=O)C=C[C@]5(C)[C@@]4(F)[C@@H](O)C[C@]3(C)[C@]2(C(=O)CO)O1 [Fluocinolone acetonide]	0.153 ± 0.0083
O=C1CC[C@@H](C(=O)N2CSC[C@H]2C(=O)O)N1 [Pidotimod]	0.184 ± 0.032
Cc1cc(NS(=O)(=O)c2ccc(N)cc2)no1 [Sulfamethoxazole]	0.228 ± 0.0092
CN(Cc1cnc2nc(N)nc(N)c2n1)c1ccc(C(=O)N[C@@H](CCC(=O)O)C(=O)O)cc1 (racemic) [Amethopterin (R,S)]	0.206 ± 0.049
CN(C)CCCN1c2ccccc2CCc2ccc(Cl)cc21 [Clomipramine hydrochloride]	0.0451 ± 0.0062
CN1CCN2c3ccccc3Cc3ccccc3C2C1 (stereo not given) [Mianserine hydrochloride]	0.211 ± 0.014
CCCN(CCC)C(=O)C(CCC(=O)O)NC(=O)c1ccccc1 (stereo not given) [Proglumide]	0.22 ± 0.025
CCCCOc1ccc(CC(=O)NO)cc1 [Bufexamac]	0.202 ± 0.025
CC(C)CC(=O)N[C@H](C(=O)N[C@H](C(=O)N[C@@H](CC(C)C)[C@@H](O)CC(=O)N[C@@H](C)C(=O)N[C@@H](CC(C)C)[C@@H](O)CC(=O)O)C(C)C)C(C)C [Pepstatin A]	0.234 ± 0.043
CO[C@@]1(NC(=O)C2SC(=C(C(N)=O)C(=O)O)S2)C(=O)N2C(C(=O)O)=C(CSc3nnnn3C)CS[C@@H]21 (stereo not given in full) [Cefotetan]	0.03763 ± 0.00032
CC[N+](CC)(CC)CCC(O)(c1ccccc1)C1CCCCC1 (stereo not given) [Tridihexethyl chloride]	0.199 ± 0.019
O=C1c2ccccc2C(=O)C1c1ccccc1 [Phenindione]	0.197 ± 0.03
CC(C)NC(=N)NC(=N)Nc1ccc(Cl)cc1 [Proguanil hydrochloride]	0.176 ± 0.013
Cc1[nH]cnc1CN1CCc2c(c3ccccc3n2C)C1=O [Alosetron hydrochloride]	0.225 ± 0.0049
O=c1cc(-c2ccc(O)c(O)c2)oc2cc(O)cc(O)c12 [Luteolin]	0.05233 ± 0.00025
O=C1OC(CN2CCOCC2)CN1/N=C/c1ccc([N+](=O)[O-])o1 (stereo not given) [Furaltadone hydrochloride]	0.04173 ± 5.8e-05
O=C(c1ccc(OCCN2CCCCC2)cc1)c1c(-c2ccc(O)cc2)sc2cc(O)ccc12 [Raloxifene hydrochloride]	0.048 ± 0.0037
CNS(=O)(=O)Cc1ccc2[nH]cc(CCN(C)C)c2c1 [Sumatriptan succinate]	0.2 ± 0.024
Cc1ccc(C)c(OCCCC(C)(C)C(=O)O)c1 [Gemfibrozil]	0.163 ± 0.0097
O=C(NCC(O)CO)c1c(I)c(C(=O)NCC(O)CO)c(I)c(N(CCO)C(=O)CO)c1I (stereo not given) [Ioversol]	0.208 ± 0.015

SMILES	growth
CN(C)CCOC(c1ccc(Cl)cc1)c1ccccn1 (stereo not given) [Carbinoxamine maleate salt]	0.196 ± 0.034
C=CCSCC1Nc2cc(Cl)c(S(N)(=O)=O)cc2S(=O)(=O)N1 (stereo not given) [Althiazide]	0.219 ± 0.016
CC(=O)OCC(=O)[C@@]1(O)[C@H](C)C[C@H]2[C@@H]3CCC4=CC(=O)C=C[C@]4(C)[C@@]3(F)[C@@H](O)C[C@@]21C [Dexamethasone acetate]	0.192 ± 0.017
CC(C)(C)NCC(O)c1ccc(O)c(CO)c1 (stereo not given) [Salbutamol]	0.192 ± 0.0026
CC(C)NCC(O)c1cc(O)cc(O)c1 (stereo not given) [Metaproterenol sulfate, orciprenaline sulfate]	0.2 ± 0.03
CN(CCOc1ccc(NS(C)(=O)=O)cc1)CCc1ccc(NS(C)(=O)=O)cc1 [Dofetilide]	0.171 ± 0.016
N=c1nc(N2CCCCC2)cc(N)n1O [Minoxidil]	0.225 ± 0.0082
Clc1ccccc1C(c1ccccc1)(c1ccccc1)n1ccnc1 [Clotrimazole]	0.0437 ± 0.0032
CC(=O)Oc1ccccc1C(=O)Nc1ncc([N+](=O)[O-])s1 [Nitazoxanide]	0.0425 ± 0.0013
CCOc1ccccc1OC(c1ccccc1)C1CNCCO1 (stereo not given) [Reboxetine mesylate]	0.2 ± 0.02
NC(=O)c1cc[n+](CC2=C(C(=O)[O-])N3C(=O)[C@@H](NC(=O)[C@@H](c4ccccc4)S(=O)(=O)O)[C@H]3SC2)cc1 [Cefsulodin sodium salt]	0.228 ± 0.006
CC(C)(C)NC(=O)[C@@H]1C[C@@H]2CCCC[C@@H]2CN1C[C@@H](O)[C@H](Cc1ccccc1)NC(=O)[C@H](CC(N)=O)NC(=O)c1ccc2ccccc2n1 [Saquinavir mesylate]	0.0468 ± 0.0011
CCCCOC(=O)c1ccc(O)cc1 [Butylparaben]	0.157 ± 0.0026
Cc1cn[nH]c1 [Fomepizole]	0.231 ± 0.024
NC1CCN(c2nc3c(cc2F)c(=O)c(C(=O)O)cn3-c2ccc(F)cc2F)C1 (stereo not given) [Tosufloxacin hydrochloride]	0.0552 ± 0.0018
CN(C)CCN1C(=O)c2ccccc2N(C)c2ccccc21 [Dibenzepine hydrochloride]	0.185 ± 0.03
Nc1nc(NC2CC2)c2ncn([C@H]3C=C[C@@H](CO)C3)c2n1 [Abacavir Sulfate]	0.182 ± 0.012
O=C(NCCN1CCOCC1)c1ccc(Cl)cc1 [Moclobemide]	0.225 ± 0.032
CC(C)C[C@H](NC(=O)[C@@H](O)[C@H](N)Cc1ccccc1)C(=O)O [Ubenimex]	0.215 ± 0.028
CC(C(=O)O)c1ccc(-c2ccccc2)c(F)c1 (stereo not given) [Flurbiprofen]	0.168 ± 0.0089
